# In the library only some 2% were active in any assay of this set; here they are far more common.
# TRb-SRC2 inh: TRbeta-SRC2 interaction inhibition. P10828. TRbeta-SRC2 peptide binding, fluorescence polarization; receptor liganded with 1 µM T3. Potency, µM (top dose mostly 106 µM), inactives show top-dose activity change, negative = inhibition, usual class: inhibitors. hit rate 0.065% among 280,000;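 also: potency is read from the fitted curve at half-maximal effect; plate controls were bound peptide for no effect and peptide without receptor for full effect; nearly all actives have a fitted effect of over 50% in size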
# Target sequence (P10828 whole entry, looked up): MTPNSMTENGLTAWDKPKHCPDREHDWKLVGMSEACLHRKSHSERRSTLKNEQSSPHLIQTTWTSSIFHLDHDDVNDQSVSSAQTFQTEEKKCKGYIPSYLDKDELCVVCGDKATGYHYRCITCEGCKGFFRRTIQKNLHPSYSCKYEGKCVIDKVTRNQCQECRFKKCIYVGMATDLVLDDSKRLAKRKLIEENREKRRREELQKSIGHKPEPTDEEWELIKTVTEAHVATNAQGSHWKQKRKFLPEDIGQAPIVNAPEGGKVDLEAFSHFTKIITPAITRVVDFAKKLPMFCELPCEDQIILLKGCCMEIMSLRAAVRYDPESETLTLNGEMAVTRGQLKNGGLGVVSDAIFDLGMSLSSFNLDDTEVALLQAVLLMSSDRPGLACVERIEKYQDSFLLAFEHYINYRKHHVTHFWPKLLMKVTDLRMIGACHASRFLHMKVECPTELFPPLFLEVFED
#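 Quantitative HTS by FP: 0.6 uM TRb LBD, 20 nM labeled SRC2 20-mer, 1 uM T3, 5% DMSO; 5 hr ambient incubation; % activity per concentration and potencies from concentration series.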
# JMJD2E inh: JMJD2E (human) inhibition; AID 2147; hit rate 1.6% among 230,000; JMJD2E catalytic domain, FDH-coupled NADH fluorescence (FDH is formaldehyde dehydrogenase); Potency, µM (doses to about 57.1 µM), inactives show at the highest dose activity change, negative = inhibition, actives largely listed as inhibitors; active = well fitted inhibition curve with a large enough effect, not every such curve was filed as active; inconclusive = small, poorly fitted or top-dose-only effect, or another doubt; inactive = no such curve, though single readings can be large or run the other way;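 also: potency is read from the fitted curve at half-maximal effect; 0% = wells with enzyme and -100% = buffer wells without enzyme; nearly all actives have a fitted effect of over 50% in size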
# HTT cytoprotect: protects HTT-Q103 PC12 cells, measured by ATP. PC12 HTT-Q103 induced, cytoprotection, ATP luminescence, 40 h. hit rate 0.14% among 230,000. Potency, µM (series often up to 56.4 µM), for the others: cytoprotection (ATP increase), most hits filed as activators; also: potency is read from the fitted curve at half-maximal effect; % of control where 0% means no effect; nearly all actives have a fitted effect of over 45% in size
#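 Compounds were screened for protection of PC12 cells against cell death after tebufenozide induction (100 nM final) of mutant Huntingtin exon 1 (Q103) fused to GFP.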
# HTT aggregate: inhibitors of mutant huntingtin aggregate formation in PC12 cells. PC12 HttQ103-GFP aggregates, Acumen cytometry, 40 h. Potency, µM (top dose mostly 46.1 µM), for the others: top-dose activity change, negative = inhibition, hits mostly inhibitors. hit rate 1.1% among 220,000; also: potency is read from the fitted curve at half-maximal effect; % is scaled to controls: 0 for no effect and ±100 for the full control effect; nearly all actives have a fitted effect of over 60% in size
#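 PC12/HTTQ103-GFP, ecdysone-inducible; teb 100 nM; cpd qHTS titration; GFP aggregates read on laser cytometer, Ex 488/Em 500-530 nm.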
# Coupling enz: coupling enzyme interference in Giardia aldolase counter-screen | hit rate 0.67% among 290,000 | coupling enzyme system counterscreen, AmpLite Red fluorescence | activity change, negative = inhibition, % at 58.2 µM, hits read low; in the data active = activity change below about -30%; also: % is scaled to controls: 0 for no effect and ±100 for the full control effect
#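 Counterscreen of the coupled detection system alone, without aldolase: glyceraldehyde-3-phosphate coupling enzymes plus AmpLite Red readout. Compounds at 57.5 uM final, 10 min RT preincubation, 20 min RT reaction, fluorescence 525/598 nm.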
# TexasRed fluor: counter-screen for TRb-SRC2 inhibitors: fluorescence interference; hit rate 0.29% among 280,000; AID 1479; TRb/SRC2 Texas Red total fluorescence interference; Potency, µM (top dose mostly 106 µM), inactives show at the top dose fluorescence change, negative = quenching; active = well fitted curve in either direction with a large enough effect; inconclusive = small, poorly fitted or top-dose-only effect; also: potency is read from the fitted curve at half-maximal effect; % is scaled to controls: 0 for no effect and ±100 for the full control effect
#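 Flags fluorescent or light-absorbing compounds by total fluorescence, S + 2P, at 555 nm excitation and 632 nm emission. Mixture: 20 nM Texas Red SRC2 peptide, 0.6 uM human TRb LBD, 1 uM T3, 5% DMSO; compound exposure 5 h at ambient temperature.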
# Numbers without * were called inactive; ? = inconclusive; / = no result given; ! = repeats disagree; [ ] = remark or other dose. Unless noted, calls follow the shape of the dose curve; as a rule, active = well fitted curve in the direction sought with a large enough effect; inconclusive = small, poorly fitted or top-dose-only effect, or another doubt; inactive = no such curve, though single readings can be large; an effect the other way counts as inactive or inconclusive.
SMILES,TRb-SRC2 inh,JMJD2E inh,HTT cytoprotect,HTT aggregate,Coupling enz,TexasRed fluor
CCOC(=O)c1ccccc1NC(=O)CN(c1ccccc1)S(=O)(=O)c1ccc(OCC)cc1,7%,/,/,/,/,-2%
COc1cccc(CN2CCNC(=O)C2CC(=O)N2CCCCO2)c1OC (centres undefined),8%,-4%,-2%[10 µM],12%[9.22 µM],-45*,0%
Clc1cccc(Nc2nnc(-c3ccccc3)c3ccccc23)c1,-2%,11µM*,17%,/,-6,0%
COC1=CC(=O)C(O)=C/C1=C\C=C\c1ccccc1,-6%,13µM*,/,/,-17,-6%
CC(C)CCNC(=O)c1ccc2c(SCC(=O)O)c3c(nc2c1)CCCC3,-10%,-25%,/,22%,6,-1%
CC(C)(C)C1CCC2(CC1)C(C#N)=C(SCC(=O)NC1CCCCC1)NC(=O)C2C#N (centres undefined),1%,10%,-37%[0.074 µM],11µM*,0,1%
COc1cccc(N2CCN(CC(=O)c3c[nH]c4ccc(OC)cc34)CC2C)c1 (centres undefined),18%,?,-18%[0.074 µM],35µM*,4,-3%
N#CC(Cc1ccc(O)c(O)c1)C(=O)N1CCc2ccccc21 (centres undefined),10%,20µM*,/,/,/,-16%
O=C1N/C(=N\N=C\c2cccs2)SC1Cc1cccc(Cl)c1Cl (centres undefined),-1%,0%,?,11µM*,1,-3%
COCn1c2ccccc2c2nnc(C(C)=O)nc21,-1%[11.2 µM],/,-2%[10 µM],/,1,-9%[11.2 µM]
O=C(CSC1=NCCS1)Nc1ccnc2ccccc12,1%,0%,26%,10µM*,1,-2%
O=C(O)c1ccc(/C=C2\SC(=Nc3ccccc3)N(c3ccccc3)C2=O)cc1,4%,14%,13µM*,-31%,21,-3%
C=CCNc1nc2c(c(=O)n(C)c(=O)n2C)n1CCCCCC,-8%,-4%,-42%[10 µM],?,0,0%
Oc1cccc2ccc[n+](CC(O)Cn3c4ccccc4c4ccccc43)c12 (centres undefined),-12%,-9%,4%[10 µM],4%,-1,0.89µM*[quencher]
COc1ccc(S(=O)(=O)c2ccc(OC)cc2)cc1,-15%,-3%,-2%,-6%,4,2%
COc1ccc(S(=O)(=O)c2cn(CC(=O)Nc3cc(C)ccc3C)c3ccccc3c2=O)cc1,2%,/,/,/,/,0%
CC(N)(C(=O)O)c1ccc(S(=O)(=O)O)cc1 (centres undefined),0%,/,-16%,/,/,-1%
Cc1nn(-c2ccc(N3CCCC3)nn2)c(C)c1CCC(=O)Nc1ccc(F)c(Cl)c1,10%,/,/,/,/,-24%
Cc1ccc(/C=C2\C(=O)Nc3ccccc32)o1,-13%[53 µM],2%,-2%[1.9 µM],3%,-7,0.11µM*[quencher]
CC(C)Cc1csc(NC(=O)c2ccc(Cl)cc2)c1C(=O)O,5%,6%,11%[10 µM],22µM*,-19,3%
O=C(O)CCN1Cc2ccccc2C1=O,-2%,?,23%[10 µM],-4%,0,0%
Nc1cccn2c(-c3ccc(Cl)c(Cl)c3)cnc12,-1%,20µM*,6%[10 µM],4%,3,-4%
Cc1nn2c(C)c(C(=O)N3CCN(c4ccccc4)CC3)cnc2c1-c1ccccc1,-2%,/,/,/,/,0%
NC(=O)c1ccc(N=Cc2ccc([N+](=O)[O-])s2)cc1,5%,22µM*,/,?,-31*,3%
CSc1nc(=S)c2[nH]c(=S)[nH]c2[nH]1,-3%,11µM*,15%[10 µM],3%[9.22 µM],-6,-6%
SMILES,TRb-SRC2 inh,JMJD2E inh,HTT cytoprotect,HTT aggregate,Coupling enz,TexasRed fluor
COc1cc2nc(N3CCN(C(=O)C4CCCO4)CC3)nc(N)c2cc1OC (centres undefined),2%,28µM*,-9%[0.074 µM],15%,-50*!,-2%
Clc1ccc2c(c1)-n1cc(-c3ccccc3)nc1CO2,-10%,/,/,/,/,11µM*[quencher]
Cc1ccc(-c2cc(-c3ccco3)c3c(N)c(C(=O)NN)oc3n2)cc1,-9%,3.2µM*,4%[10 µM],1%[9.22 µM],-2,-10%
Cc1ccc2nc(-c3ccc(Cl)c(NC(=O)c4cccnc4)c3)oc2c1,6%,/,/,/,/,3%
CC1(C)Cc2c(ccc3ccccc23)C(=O)N1,-12%,?,29%,11µM*,0,-1%
CCN1/C(=C\c2ccc3cc(C)ccc3[n+]2CC)Sc2cc(C)c(C)cc21,9%,?,-76%,0.89µM*,2,-2%
CCOc1ccc(S(=O)(=O)NCc2ccccc2)cc1C(N)=O,2%,3%,?,-22%,-20,-2%
O=C(CCN1CCC(c2ccccc2)C1)c1ccccc1 (centres undefined),1%,-5%,-19%,6%,-1,-7%
CCc1cc(=O)oc2cc(C)c(CN3CCCCC3)c(O)c12,0%,?,19%,5%[9.22 µM],0,-15%
Cc1nnc(N/N=C\c2ccc(-c3ccccc3[N+](=O)[O-])o2)n1N,-2%,2%,2%[10 µM],6%,-65*,-2%
Cc1ccc(CN(Cc2ccco2)C(=O)c2oc3ccc(C)cc3c2C)cc1,0%,/,/,/,/,4%
CCOc1ccc(S(=O)(=O)Nc2cccc(-c3ccc(N4CCCC4)nn3)c2)cc1,-7%,/,/,/,/,20µM*[quencher]
Cc1oc(-c2ccccc2F)nc1CSCC(=O)NC1CC1,/,/,/,/,-1,/
COc1ccccc1C1CC(c2cccs2)=Nc2ccccc2S1 (centres undefined),4%,-2%,2%,8%,1,-4%
Cc1ccc(-c2csc3ncnc(NCCN4CCOCC4)c23)cc1,9%,3%,-36%,-32%,8,2%
c1ccc(CNc2ccnc(-c3cccnc3)n2)cc1,/,/,0%,/,-1,/

# Screens from PubChem.
